High-throughput results deposited in PubChem by several laboratories.
Compounds with a hit are over-represented: about 4.3% of the library has one in this group of screens.
esBAF inh = Bmi1 luciferase reporter increase in mESCs, primary screen, esBAF inhibitor project, mouse ES cells, Bmi1 luciferase knock-in, single point. reporter increase, % at 12.5 µM. actives 2% (n = 350,000). AID 602393, 2012. 24 h; 100% = twice the neutral-well signal; in the data active = activation above about 40%; inconclusive = no clear call, values can overlap the other calls;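 also: 0% = median of the plate's neutral control wells and 100% = double that signal; a rise in the Bmi1 reporter signal indicates esBAF inhibition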
SMARCA2 act = SMARCA2 (BRM) function activators, primary screen, cell-based, luminescence, high throughput | MG213 cells, MMTV-luciferase reporter, dexamethasone, overnight | activation, % at 9.1 µM | actives 1% (n = 370,000); in the data active = activation above about 7.8%;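 also: 0% = vehicle wells and 100% = reference activator wells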
HSF1 activator = HSF-1 activators, primary screen, NIH3T3-HGL cells, MG132 stress, luminescence, single point; NIH3T3-HGL HSF-1 luciferase reporter, 8 h; 100% = twice DMSO control signal; activation, % at 9 µM; actives 1.7% (n = 300,000); AID 504408, 2011;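 active = mean replicate activation of at least 50% with a set share of replicates each reaching 50%; inconclusive = only one of those two conditions met; inactive = mean below 50% and too few replicates reaching it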;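 also: 0% = median of the neutral control wells and 100% = twice that signal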
MITF TRPM1 HTS = activators of MITF-driven TRPM1 promoter reporter, primary screen, cell-based, SK-MEL-5, luciferase, single point; actives 0.75% (n = 300,000); SK-MEL-5 TRPM1-promoter luciferase, 24 h; % of positive control, neutral wells = 0; activation, % at 12.5 µM;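 active = mean activation of at least 80% with every replicate also reaching 80%; inconclusive = mean reaches 80% but some replicate falls short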;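 also: 0% = neutral control wells and 100% = parthenolide positive control wells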
Wnt act = Wnt/beta-catenin pathway activators, primary screen, cell-based, plate reader, single point | AID 743398, 2014 | actives 1.2% (n = 300,000) | Wnt/beta-catenin reporter cell assay, activator | activation, % at 9.35 µM; in the data active = activation above about 30%, passing the limit was not always enough; inconclusive = no clear call, values can overlap the other calls;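 also: 0% = neutral control wells and 100% = positive control wells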
HSF1 inh = HSF1 inhibitors in luciferase reporter cells, primary screen, cell-based, NIH3T3, luminescence. NIH3T3-HGL HSE-luciferase, MG132-induced, luminescence 8 h; hits give low values. activity change, negative = inhibition, % at 7.5 µM (by protocol). actives 0.77% (n = 300,000). AID 2098, 2009;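 active = more than half of replicate wells show activity change below -50%, luminescence cut by over half; inconclusive = some wells, but at most half, below -50%; inactive = no replicate well below -50%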;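 also: luciferase reports HSF-1 transcriptional activity via heat shock element; 0% = median of DMSO wells and -100% = zero luminescence signal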
Starred values were filed as active, the others as inactive; ? = inconclusive; / = not tested or not shown.

SMILES | esBAF inh | SMARCA2 act | HSF1 activator | MITF TRPM1 HTS | Wnt act | HSF1 inh
CN1CCCN(C(=O)c2cc(-c3cccc4ccccc34)nc3ccccc23)CC1 | -3.5 | -3.5 | 1.3 | 7.9 | 46.8* | -7.0
COc1ccc(CCN2CC(C(=O)NCCc3ccccc3C(F)(F)F)CCC2=O)cc1 (stereo unspecified) | 49.4* | 0.1 | 22.9 | 45.8 | 9.1 | 20.4
Fc1ccccc1-c1nc(NCCCN2CCOCC2)c2ccccc2n1 | / | -1.1 | 19.3 | 4.9 | -2.5 | -0.8
O=C(c1ccco1)n1nc(-c2ccccc2)nc1SCc1ccccc1 | 47.4* | -1.1 | 0.0 | 58.4 | 41.4* | 6.4
COc1cc2c(cc1OC)C1CCc3cc4c(cc3C1N=C2)OCO4 (stereo unspecified) | 31.6 | 0.0 | / | / | 50.5* | /
O=C(C[C@H]1CC[C@H]2[C@@H](COC[C@@H](O)CN2S(=O)(=O)c2ccc(F)cc2)O1)NCc1ccc(Cl)c(Cl)c1 | 0.4 | / | / | / | / | /
COc1cc(CNCc2ccccn2)ccc1OCc1ccc(Cl)cc1Cl | 4.3 | -1.7 | 24.6 | 2.7 | / | 9.6
CN(C)CCNC(=O)CN1C(=O)COc2ccc(C(C)(C)C)cc21 | -6.1 | -1.1 | -75.4 | 1.8 | 2.1 | -67.9*
CCCCNC(=O)c1cc(-c2ccc3c(c2)OCO3)on1 | 15.4 | 3.0 | 30.9 | 74.3 | 10.2 | 19.6
Cn1c2ccc(F)cc2c2ncn(CCN3CCOCC3)c(=O)c21 | 1.6 | 0.3 | 159.9* | / | -2.3 | 78.5
COc1ccc(-c2ccc(=O)[nH]n2)cc1 | 0.2 | / | 33.6 | -2.3 | -6.2 | 2.1
CC1=C(C(=O)N(C)C)CC(CC(=O)NC2CCCCC2)C(=O)N1CCC1=CCCCC1 (stereo unspecified) | 70.2* | 2.2 | / | / | -2.1 | /
CC(=O)N1[C@@H]2c3ccc(C4=CCCCC4)c(=O)n3C[C@@H]2[C@@H](CO)[C@@H]1C(=O)N1CCCCC1 | 0.2 | / | / | / | / | /
C[C@@H]1CN([C@H](C)CO)C(=O)Cc2cc(NC(=O)Nc3ccc4c(c3)OCO4)ccc2O[C@H]1CN(C)C(=O)Nc1cccc2ccccc12 | 22.2 | / | / | / | / | /
CNC[C@H]1OCCCC[C@H](C)Oc2ccc(NC(=O)Nc3ccc(F)cc3)cc2C(=O)N([C@H](C)CO)C[C@H]1C | -9.6 | / | / | / | / | /
O=C(Nc1cnn(Cc2ccc(F)cc2)c1)c1cc(-c2ccco2)on1 | 15.2 | 3.1 | -66.4 | 12.1 | 8.7 | -54.5*
COc1cccc(Nc2nc(-c3cccc(N4C(=O)c5ccccc5C4=O)c3)cs2)c1 | ? | 3.3 | -22.4 | 20.8 | 17.1 | -10.3
Cc1cc(=O)cc(C)n1-c1ccc(Cl)cc1 | / | 1.6 | 20.4 | -4.5 | -0.6 | -1.4
COC(=O)C1=CN(Cc2ccc(OC)c(OC)c2)C=C(C(=O)OC)C1c1ccccc1F | -2.3 | -1.1 | -60.8 | / | 1.1 | -54.9*
Cn1c(=O)c(C(=O)Nc2ccccc2S(N)(=O)=O)c(O)c2ccccc21 | 51.7* | 5.4 | -5.0 | 16.2 | 15.6 | 3.5
CCC(C)NC(=O)c1cc2cc3ccc(OC)cc3nc2o1 (stereo unspecified) | 55.5* | 1.7 | 62.5* | 88.8* | 14.2 | 26.5
O=C(C[C@H]1C=C[C@H](NC(=O)Nc2ccc(C(F)(F)F)cc2)[C@H](CO)O1)NCCN1CCCC1 | -4.4 | / | / | / | / | /
C/C(N)=C(/C#N)C(=O)CSc1nc2cc(Cl)ccc2s1 | 11.8 | -0.7 | 75.7* | 8.8 | / | 36.7
Cc1ccccc1NC(=O)NNC(=O)c1ccc2ccccc2c1 | -9.7 | 0.5 | 1.0 | 3.7 | 0.5 | -2.6
COc1ccc(C(C)(O)c2nc(-c3ccc(F)cc3OC)cs2)cc1 (stereo unspecified) | -5.0 | -2.6 | / | / | -1.6 | /
SMILES | esBAF inh | SMARCA2 act | HSF1 activator | MITF TRPM1 HTS | Wnt act | HSF1 inh
COC(=O)c1ccc(/C=N/OCC(=O)NC2CCCC(C)C2C)cc1 (stereo unspecified) | / | -2.2 | -3.3 | -8.9 | / | -2.3
C[C@H](CO)N1C[C@H](C)[C@H](CN(C)S(=O)(=O)c2ccc(F)cc2)Oc2ccc(NC(=O)CCC(F)(F)F)cc2C1=O | 2.1 | / | / | / | / | /
Cc1ccc(C)c(NC(=O)c2cc3ccccc3o2)c1 | 74.0* | 2.1 | 9.1 | / | 2.5 | 10.4
COc1ccc2cc(N3CCCC3=O)ccc2c1 | 48.2* | 0.6 | / | 42.1 | 3.7 | /
CCc1ccc2c(c1)C(c1ccncc1)=NNC(c1ccccc1)=N2 | 48.4* | 2.0 | 15.1 | 23.6 | 15.0 | 5.1
C=CCN(CC(=O)Nc1cccnc1)S(=O)(=O)c1ccc(Cl)cc1 | 3.6 | -4.1 | / | -3.4 | 37.1* | /
